# Laboratory results reported in PubChem BioAssay AID2796 (The Scripps Research Institute Molecular Screening Center, 2010).
# The whole screen tested about 320,000 compounds, of which about 8,000 (2.5%) were called active. For the sample, actives were picked, then their nearest neighbours and some compounds at random. Values without a mark were called inactive. Cut-off read from the data, not from the text of the source: active = activation above about 47%; inactive = the rest.
# Target: Aryl hydrocarbon receptor (Homo sapiens) (UniProt P35869)
# Assay: AHR activators, primary screen, cell-based, luminescence, luciferase reporter, human (AID 2796);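 note: 0% = vehicle wells and 100% = reference agonist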
# Conditions: AHR-responsive luciferase reporter cells, at 5 µM, hits give high values
# Chain of Aryl hydrocarbon receptor (Homo sapiens) (P35869 whole entry, looked up): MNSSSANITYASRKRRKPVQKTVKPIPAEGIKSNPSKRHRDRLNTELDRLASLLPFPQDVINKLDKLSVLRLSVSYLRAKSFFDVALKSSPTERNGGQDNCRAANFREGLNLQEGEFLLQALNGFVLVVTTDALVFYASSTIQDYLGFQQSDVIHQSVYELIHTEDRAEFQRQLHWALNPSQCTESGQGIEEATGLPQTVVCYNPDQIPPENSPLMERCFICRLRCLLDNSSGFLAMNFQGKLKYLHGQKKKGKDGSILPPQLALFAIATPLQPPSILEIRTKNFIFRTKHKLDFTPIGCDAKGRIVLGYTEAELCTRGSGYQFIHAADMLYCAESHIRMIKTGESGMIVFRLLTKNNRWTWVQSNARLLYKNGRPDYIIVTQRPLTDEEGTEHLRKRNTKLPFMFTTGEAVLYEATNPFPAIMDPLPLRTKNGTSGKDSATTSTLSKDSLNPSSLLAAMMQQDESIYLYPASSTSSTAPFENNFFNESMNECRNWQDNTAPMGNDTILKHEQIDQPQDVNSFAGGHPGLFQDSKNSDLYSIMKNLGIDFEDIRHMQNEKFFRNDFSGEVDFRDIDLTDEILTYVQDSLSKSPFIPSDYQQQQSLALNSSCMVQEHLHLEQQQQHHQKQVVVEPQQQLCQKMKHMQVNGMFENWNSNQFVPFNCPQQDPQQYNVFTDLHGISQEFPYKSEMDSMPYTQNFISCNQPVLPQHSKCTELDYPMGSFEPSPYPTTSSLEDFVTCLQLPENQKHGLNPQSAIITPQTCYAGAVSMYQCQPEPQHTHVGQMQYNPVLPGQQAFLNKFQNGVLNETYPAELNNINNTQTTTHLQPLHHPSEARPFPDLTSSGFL
row,Structure (SMILES),activation
1,CCN(CC)C(=O)C(=O)Nc1cccc(Br)c1,4.98%
2,COc1ccccc1NC(=O)c1cc(Cl)nc2ccccc12,48.5% (active)
3,O=C(OCC(=O)N1CCCC1)c1ccc(Cl)nc1,-1.12%
4,Clc1ccc(Cl)c(Oc2ccc(Oc3nc(Cl)ccc3Cl)cc2)n1,-1.7%
5,S=c1nc2ccccc2c2nc(-c3cccnc3)[nH]n12,83.8% (active)
6,CC1=C(C(=O)OCc2ccccc2)C(c2ccco2)n2ncnc2N1 (stereo not given),1.22%
7,CC1CCN(C(=S)c2cccc([N+](=O)[O-])c2)CC1,-3.58%
8,COc1c(O)cc2oc(-c3ccc(O)c(O)c3)cc(=O)c2c1O,-2.83%
9,Cc1cccc(NC(=O)c2ccc3nsnc3c2)c1C,10.3%
10,C=CCSc1nnc2c(n1)-c1cccc3cccc-2c13,56.7% (active)
11,COC(=O)c1ccccc1NC(=O)CSc1ccccn1,0.37%
12,COc1cc(/C=C/C(=O)OCC(=O)NC2CC2)cc(OC)c1OC,1.12%
13,Cc1cccc(N(C)C(=O)c2cc3c(=O)[nH]c4ccc(C)cc4c3s2)c1,39%
14,CCOC(=O)N1CCC(N2Cc3cccc(C(=O)Nc4ccc(S(=O)(=O)N(CC)CC)cc4)c3C2=O)CC1,-1.91%
15,CCN(CC(=O)Nc1ccc2c(c1)OCO2)S(=O)(=O)c1ccccc1,28.8%
16,CCN(CC)c1ccc(C(=O)N/N=C/c2ccc(N3CCOCC3)cc2)cc1,19%
17,CC(=O)c1ccc(S(=O)(=O)N2CCN(c3nc4c(C)c(C)ccc4cc3C#N)CC2)cc1,-2.8%
18,COc1ccc(C(C(O)C(=O)c2c[nH]c3ccccc23)N2CCN(c3ccccc3)CC2)cc1 (stereo not given),12.8%
19,COc1ccc(NC(=O)c2cc([N+](=O)[O-])ccc2NC(=O)CNC2CCCCC2C)c(OC)c1 (stereo not given),47.4% (active)
20,COc1cc(C)ccc1OCC(=O)OCC(=O)c1ccc[nH]1,-3.4%
21,CCCc1cc(=S)n2c([nH]c3ccccc32)c1C#N,63.8% (active)
22,CN(C)CCCNC(=S)N1CCC(c2nc3ccccc3[nH]2)CC1,-0.37%
23,COc1ccc(CCNc2nc(C)cc(C)n2)cc1OC,4.65%
24,Cc1nc(-c2ccc(Cl)cc2)sc1C(=O)NN,10.3%
25,Cc1sc2ncnc(N3CCC(C(=O)Nc4nc5ccc(Cl)cc5s4)CC3)c2c1C,12.5%

row,Structure (SMILES),activation
1,Cc1cc(NS(=O)(=O)c2ccc(NC(=S)NC(=O)c3ccc(F)cc3Cl)cc2)no1,17.3%
2,CCc1ccc(C(=O)OCC(=O)NCC(F)(F)F)cc1,1.13%
3,O=[N+]([O-])c1ccc(Oc2ccc(F)cc2Br)c2ccncc12,15.1%
4,CCOC(=O)c1nc(-c2ccc3c(c2)OCO3)[nH]c1C,102% (active)
5,O=C(NCc1ccncc1)c1ccc(NS(=O)(=O)c2cccc([N+](=O)[O-])c2)cc1,-0.44%
6,Cc1cc(Nc2ccc(Cl)cc2)nc(N2CCOCC2)n1,69.5% (active)
7,NC(=O)C1CCN(C(=O)COc2ccc3c4c(c(=O)oc3c2)CCC4)CC1,-1.05%
8,Cc1cccc(-c2oc3ccc(-c4ccc5c(c4)OCO5)cc3c2C#Cc2cncn2C)c1,26.5%
9,Cc1ccc2nc(/C(C#N)=C\c3ccc(OC(=O)c4cccs4)cc3)[nH]c2c1,80.8% (active)
10,COc1ccccc1-c1nnc(NC(=O)c2ccc3ncsc3c2)o1,48.6% (active)
11,CCOC(=O)N1CCN(Cc2nc3ccc([N+](=O)[O-])cc3c(=O)n2-c2cccc(OC)c2)CC1,32.6%
12,Cc1noc(C)c1S(=O)(=O)N(C)C[C@H]1Oc2ccc(NC(=O)C3CCCCC3)cc2C(=O)N([C@H](C)CO)C[C@@H]1C,-1.72%
13,CN(C)c1nc(NN)nc(Nc2ccc(F)cc2)n1,76.4% (active)
14,COc1cc(NC(=O)C2CCN(c3cnccn3)CC2)cc(OC)c1,5.78%
15,CC(=O)Nc1ccc(NC(=O)CCN2C(=O)C3CC=CCC3C2=O)cc1 (stereo not given),-0.48%
16,O=C(NC1CC1)C1=C[C@H](c2c[nH]c3ccccc23)C[C@H](OCc2ccc(CO)cc2)O1,135% (active)
17,Cc1cccc(NC(=S)NCc2ccc3[nH]c4c(c3c2)CCCC4)c1,68% (active)
18,Cc1ccc(-c2nn(-c3ccccc3)cc2C(=O)NCCCN2CCCC2=O)cc1,1.15%
19,Cc1ccc(C(=O)NNc2ncnc3ccccc23)cc1,19.4%
20,O=C(NC(CC(=O)N1CCN(c2ccccc2)CC1)c1ccccc1)c1ccccc1Cl (stereo not given),-0.75%
21,COc1ccc(NC(=O)c2oc3ccc(S(=O)(=O)N4CCOCC4)cc3c2C)cc1,10.4%
22,Cc1ccc(S(=O)(=O)N(C)C)cc1NC(=O)CN1c2cccc3cccc(c23)S1(=O)=O,5.14%
23,Cc1ccc(-c2nc3ccccc3[nH]2)cc1N,47.4% (active)
24,NC(=O)C1=C[C@@H](c2csc3ccccc23)C[C@@H](OCc2ccc(CO)cc2)O1,-0.11%
25,Cc1nc(Cl)c2oc3ccccc3c2n1,4.72%

row,Structure (SMILES),activation
1,CC(=O)NC(=S)Nc1ccc(NC(=O)c2cccnc2)cc1,0.34%
2,O=C(NN=Cc1ccc(N2CCOCC2)cc1)c1cc2ccccc2cc1O,11.3%
3,O=C(CC12CC3CC(CC(C3)C1)C2)Nc1ccc2c(c1)COC2=O,0.6%
4,Cn1c(C(=O)NCCc2ccsc2)cc2c(=O)n(C)c3ccccc3c21,86.4% (active)
5,COc1ccc(OC)c(/C=N/NC(=O)c2ccc[n+](CC(=O)c3ccccc3)c2)c1,12.9%
6,CC1=NN(/C(=N\c2nnc(C)s2)Nc2ccccc2)[C@H](c2ccc(C)cc2)S1,3.18%
7,O=C(CC1Nc2ccccc2NC1=O)Nc1ccccc1NC(=O)CC1Nc2ccccc2NC1=O (stereo not given),47.5% (active)
8,Cc1ccc2[nH]c(=O)c(CN(CCCN(C)C)C(=O)Nc3cccc(Cl)c3)cc2c1,0.48%
9,COc1cccc(CNC(=O)CCN2C(=S)NC(C)(C)CC2C)c1 (stereo not given),3.02%
10,COc1ccc(Cl)cc1NS(=O)(=O)c1cccc(C(=O)NCC2CCCO2)c1 (stereo not given),-1.04%
11,O=C1/C(=C/c2ccc3c(c2)OCO3)Oc2cc(OCC(=O)N3CC(O)C[C@H]3C(=O)O)ccc21 (stereo not given in full),0.62%
12,O=C(Nc1cc2c3c(c1)CC(=O)N3CCC2)c1ccccc1F,3.64%
13,CC1C(=O)Nc2ccccc2N1C(=O)c1ccc(F)cc1F (stereo not given),3.47%
14,COc1ccccc1N(C)S(=O)(=O)c1ccc(Cl)c(C(=O)Nc2ccncc2)c1,17.1%
15,CCN(CC)C(=O)c1sc2nc(-c3ccccc3)ccc2c1N,76.4% (active)
16,CSCCC1NC2(C(=O)Nc3ccc(Cl)cc32)[C@@H]2C(=O)N(C3CCCC3)C(=O)[C@H]12 (stereo not given in full),8.17%
17,CC(=O)C1=C(O)C(=O)N(c2ccc(Br)cc2)C1c1ccc([N+](=O)[O-])cc1 (stereo not given),62.3% (active)
18,COc1nc(NCc2ccc(Cl)cc2)nc(OC)n1,-1.92%
19,CN(C)NC(=O)c1csnc1-c1c(Cl)cccc1Cl,1.27%
20,CCOC(=O)C1CCN(C(=O)C2CCCN(S(=O)(=O)c3ccc(OC)c(Cl)c3)C2)CC1 (stereo not given),1.31%
21,OC(c1ccc(Cl)cc1)C(CN1CCOCC1)c1ccccc1 (stereo not given),2.39%
22,COC(=O)c1ccc(NC(=O)c2cc(Cl)ccc2OC)cc1,2.68%
23,O=C(CN1CCN(S(=O)(=O)c2cccc(Cl)c2)CC1)N1CCCCC1,-1.59%
24,Cc1cc(C)nc(NC(=O)c2cccc([N+](=O)[O-])c2)c1,40.8%
25,O=C(Nc1ccc2ccccc2c1)Nc1ccc2snnc2c1,7.08%

row,Structure (SMILES),activation
1,CC(=O)c1ccccc1OCc1ccc(C(=O)c2ccccc2)cc1,0.89%
2,CCCc1cc(=O)[nH]c(SCC(=O)N2C(C)CCCC2C)n1 (stereo not given),0.47%
3,CC(=O)Nc1ccc(NC(=O)CSc2nnc(COc3ccccc3C)n2CC2CCCO2)cc1 (stereo not given),1.11%
4,Cc1cc2oc3ccc(NCCC4CCCN4C)cc3c(=O)c2cc1C (stereo not given),2.97%
5,COc1cccc(-n2c(SCC(=O)NC3CCCCC3)nc3n[nH]c(C)c3c2=N)c1,104% (active)
6,COc1ccc(Nc2nc(-c3cccnc3)nc3ccccc23)cn1,-0.65%
7,CSc1nc(C)nc2c1c(=O)n(C)c(=O)n2C,7.77%
8,CCOCCn1c(-c2ccccc2)nc2ccccc21,-0.77%
9,Cn1c(C(=O)NCCCN2CCN(c3cccc(Cl)c3)CC2)cc2c(=O)n(C)c3ccccc3c21,7.28%
10,C/C(=N/NC(=S)Nc1ccccc1)c1ccc2c(c1)OCO2,111% (active)
11,CC(C)Cc1nnc(NC(=O)CCC(=O)Nc2ccc3cn[nH]c3c2)s1,24.7%
12,O=C(Nc1nnc(COc2ccccc2)s1)Nc1ccccc1F,10.9%
13,O=C1/C(=C/c2ccc3c(c2)OCO3)CCC/C1=C\c1ccc2c(c1)OCO2,72.7% (active)
14,COC(CNC(=O)c1ccc2c(c1)ncn2-c1cc(C)cc(C)c1)OC,1.33%
15,COc1ccc(OC)c(S(=O)(=O)N2CCCC(C(=O)N3CCC(C(N)=O)CC3)C2)c1 (stereo not given),-1.65%
16,COc1ccc(CCNS(=O)(=O)c2ccc(Cl)s2)cc1OC,1.04%
17,COc1ccc(CNC(=O)CN(c2ccc(OC)c(Cl)c2)S(=O)(=O)c2ccc(C)cc2)cc1,4.87%
18,CC(Sc1nnc(COc2ccccc2)n1-c1ccccc1)C(=O)O (stereo not given),-2.4%
19,COc1ccc(C2OCC3(CO2)SC(=O)NC3=O)cc1OC (stereo not given),3.57%
20,O=c1c(-c2ccc(Cl)cc2)[n+]([O-])c2ccccc2n1OCc1nc2ccccc2[nH]1,24.5%
21,COc1cccc(NC(=O)NCCN2CCCCC2)c1,2.06%
22,COc1ccc2sc(-c3ccc(S(C)(=O)=O)cc3)c(-c3ccc(C(N)=O)cc3)c2c1,17.8%
23,COc1cccc2sc(N(CCCN(C)C)C(=O)C(c3ccccc3)c3ccccc3)nc12,-0.96%
24,O=c1[nH]c(/C=C/c2cccc(Br)c2)nc2ccccc12,22.6%
25,Cc1ccc(F)cc1NC(=O)CSCc1c(C)noc1C,-0.17%
